Reference: PubChem BioAssay AID434958 (Southern Research Specialized Biocontainment Screening …, 2010)
The campaign covered roughly 1,200 compounds. About 400 (33%) were called active. No rule for the calls is given here. These entries were drawn from the full list. Entries that show only a call come without a potency. Potency and affinity values are given separately.

assay: mammalian cell cytotoxicity, dose response, cytotoxicity control (AID 434958); conditions: cytotoxicity counter-screen; series mostly up to 40 µM;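 also: cells exposed to compound for 72 hours before readout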

| Structure (SMILES) | outcome |
| --- | --- |
| Cc1ccc(C)c(N2CCN(C3CCCC(C)C3)CC2)c1 (configuration not stated) | inactive |
| O=C(Nc1ccc(Cl)cc1)C1CC2CCCC(C1)C2=O (configuration not stated) | inactive |
| Cc1ccc(NC(=O)CSc2n[nH]c(-c3ccco3)n2)cc1 | inactive |
| CCCC(C(=O)N1CCOCC1)N1C(=O)C2C3C=CC(C3)C2C1=O (configuration not stated) | inactive |
| Cc1ccc(C(=O)Nc2c(C)cc(C)c3cccnc23)cc1 | inactive |
| Cc1c(C(=O)c2ccccc2)oc2ccc3ccccc3c12 | inactive |
| COCCOC(=O)c1c(C)oc2ccc(OC(=O)c3c(OC)cccc3OC)cc12 | inactive |
| COc1ccc(-c2c(-c3ccsc3)oc3ccc(N4CCOCC4)cc23)cc1 | inactive |
| Cc1nn(C)c(C)c1C1C(C#N)=C(N)OC2=C1C(=O)CCC2 (configuration not stated) | inactive |
| Cc1cccnc1NC(=O)c1cc2ccccc2oc1=O | inactive |
| Cc1ccc(C)c(NC(=O)C2Cc3ccccc3CN2C(=O)OCc2ccccc2)c1 (configuration not stated) | inactive |
| CNc1ccccc1NC(=O)C1CCCN1C(=O)OCc1ccccc1 (configuration not stated) | inactive |
| O=C(NC(=S)N1CCOCC1)c1ccc([N+](=O)[O-])cc1 | inactive |
| NC(=O)CN1C(=O)C(O)(CC(=O)/C=C\C=C\c2ccccc2)c2ccccc21 (configuration not stated) | inactive |
| C=CCC(Nc1ccccc1)C12C=CC(O1)C(C(=O)OC)=C2C(=O)OC (configuration not stated) | inactive |
| COc1ccc2ccccc2c1/C=N/NC(=O)c1cccc(C)c1 | inactive |
| COc1cc(C(=O)N/N=C/c2ccc(OC(=O)c3cccc(C)c3)cc2)ccc1O | inactive |
| Cc1ccccc1NC(=O)/C(C#N)=C\c1cc(C)n(-c2ccc(C(=O)O)cc2)c1C | inactive |
| Cc1cc(C)c(OCC(=O)Nc2nc3ccccc3[nH]2)c(C)c1 | inactive |
| O=C(COc1ccc2ccccc2c1)Nc1nc2ccccc2[nH]1 | inactive |
| Cc1ccc(SCc2c(C#N)c3ccccc3n2C)cc1 | inactive |
| Clc1ccc(Cn2cc(/C=N/n3cnnc3)c3ccccc32)cc1 | inactive |
| Nc1nc(Sc2ncccc2[N+](=O)[O-])n[nH]1 | inactive |
| Cc1nnnn1/C(=C\c1ccccc1)C(=O)OCC(=O)NC1CCCCC1 | inactive |

| Structure (SMILES) | outcome |
| --- | --- |
| CCOC(=O)CNC(=O)CSc1ncnc2c1cnn2Cc1ccccc1 | inactive |
| Cc1cc(C)n(-c2nc3ccccc3c(=O)n2OCC(=O)N(C)C)n1 | inactive |
| CC1CCN(C(=S)NC(=O)c2ccccc2)CC1 | inactive |
| CCc1cc2c(=O)nc3n(c2s1)Cc1ccccc1/C3=C(/O)c1ccc(F)cc1 | inactive |
| CCC(CC)c1nnc(NC(=O)c2cc(-c3ccccc3)nc3ccccc23)s1 | inactive |
| CCCSc1nnc(NC(=O)c2sc3nc(-c4cccs4)ccc3c2N)s1 | inactive |
| COc1cc(OC)c(OC)cc1/C=C1\CCC(C2CCCC2)C1=O (configuration not stated) | inactive |
| O=C(NCc1ccc2c(c1)OCO2)C(=O)NC1CCCCC1 | inactive |
| CCCCn1nc2cc(C(=O)NCC34CC5CC(CC(C5)C3)C4)ccc2c1OCC | inactive |
| O=C(CSc1nnc(-c2ccncc2)o1)c1cccc([N+](=O)[O-])c1 | inactive |
| O=C(OCC(=O)c1c[nH]c2ccccc12)c1cccc([N+](=O)[O-])c1 | inactive |
| O=C(Cn1nnc2c(cnn2-c2ccccc2)c1=O)N1CCN(c2ccccc2F)CC1 | inactive |
| CCN(CCNC(=O)Nc1ccc(Cl)cc1)c1ccccc1 | inactive |
| CCOC(=O)c1nn(-c2ccc(Cl)cc2)cc1O | inactive |
| S=c1nccc(-c2ccc3c(c2)CCO3)[nH]1 | inactive |
| Cc1ccc(C(=O)Nc2nc3ccccc3s2)s1 | inactive |
| CC(=O)Nc1scc(C)c1-c1nc2ccccc2s1 | inactive |
| O=C1S/C(=C\C=C\c2ccco2)C(=O)N1c1ccccc1 | inactive |
| O=C1CS/C(=N/N=C2C3CC4CC(C3)CC2C4)N1 | inactive |
| NC(=S)N/N=C/c1ccc(/C=N/NC(N)=S)cc1 | inactive |
| CCOC(OCC)c1cn(Cc2ccc3c(c2)C(=O)c2ccccc2C3=O)nn1 | inactive |
| S=C(Nc1ccccc1)Nc1ccc(Cl)cn1 | inactive |
| c1ccc(CSc2nnc(-c3ccco3)o2)cc1 | inactive |
| O=C(Cn1c(=O)n(CCCC(=O)NC2CCCC2)c(=O)c2ccccc21)NCCC1=CCCCC1 | inactive |

| Structure (SMILES) | outcome |
| --- | --- |
| COc1cc(/C=C/c2ccc3cccc([N+](=O)[O-])c3n2)ccc1OCC(=O)O | inactive |
| CCOc1ccc(NC(=O)/C(C#N)=C/c2cn(CC(=O)O)c3ccccc23)cc1 | inactive |
| CC(C)(C)c1nc2scc(-c3cccs3)c2c(=O)o1 | inactive |
| O=C(CSc1nnc(-c2cnccn2)n1Cc1ccco1)Nc1ccc(Br)cc1 | inactive |
| CN(NC(=O)c1c(Cl)cccc1Cl)c1cccc(Cl)n1 | inactive |
| Cc1onc(-c2ccccc2Cl)c1C(=O)NCc1ccc2c(c1)cc(C)n2C | inactive |
| c1ccc(OCc2nnc(-c3ccccc3)o2)cc1 | inactive |
| CC1(C)CCN2CCC(C)(C)c3c(O)ccc1c32 | inactive |
| CCN(CC)C(=O)Cn1cc(C(=O)C(=O)N2CCN(c3ccccc3)CC2)c2ccccc21 | inactive |
| C#C[C@]1(O)CC[C@H]2[C@@H]3CCC4=C(CCC(=O)C4)[C@H]3CC[C@@]21C | inactive |
| Cc1ccc(SCc2c(-c3ccccc3)nn(C)c2Cl)cc1 | inactive |
| O=C(N/N=C/c1c(O)n(Cc2ccc(F)cc2)c(=S)[nH]c1=O)c1ccncc1 | inactive |
| COC(=O)Cn1nc(-c2ccccc2)c2ccccc21 | inactive |
| COC(=O)c1c(C(=O)OC)c(C)n(Cc2ccco2)c1C | inactive |
| CCOc1cc(CNCCN(C)C)c(Cl)cc1OCC(=O)NCCc1ccccc1 | inactive |
| CCc1ccc(NC(=O)c2c(Cl)nc(C)c(Cl)c2C)cc1 | inactive |
| Cc1cc(=O)[nH]c(N/N=C/c2c(O)n(-c3ccccc3)c(=O)c3ccccc23)n1 | inactive |
| COc1ccc(/C=N\NC(=O)c2sc(N)nc2C)cc1OC | inactive |
| Cc1ccccc1/C=N\NC(=O)c1csnn1 | inactive |
| Cc1nn(-c2ccccc2)cc1/C=N/NC(N)=S | inactive |
| CCN(CC)C(=O)C1CCCN(c2ccc([N+](=O)[O-])cc2/C=N/NC(=O)c2cccc(O)c2)C1 (configuration not stated) | inactive |
| O=C(N/N=C/c1c(Cl)cccc1Cl)c1cccc(F)c1 | inactive |
| CCc1ccc(NC(=S)Nc2ccc3[nH]c(=O)[nH]c3c2)cc1 | inactive |
| COc1ccc([N+](=O)[O-])cc1NC(=O)c1ccc(Br)s1 | inactive |
